Screening results: PubChem, Sanford-Burnham Center for Chemical Genomics
Compounds with a hit are over-represented: about 3% of the library has one in this group of screens.
PPC-1+TRAIL kill = PPC-1 cancer cell killing with TRAIL present; PPC-1 cells + TRAIL, ATPLite viability luminescence; cell killing (% activity), % at 4 µM or 5 µM; 0.41% of 220,000 active; AID 1443;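 active means cell killing above 50% in the first pass at 4 µM, then a duplicate retest at 5 µM averaging 50% or more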;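 further: plate controls were cells with TRAIL plus DMSO for no effect and medium-only wells lacking cells for full effect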
SENP7 inh = SENP7 protease inhibition. Q9BQF6. recombinant SENP7, Z-RLRGG-aminoluciferin luminescence, 40 min. inhibition, % at 5 µM. 1.5% of 330,000 active. AID 434973;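 active means inhibition above about 50% at the single test dose, limit read from the data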;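 further: plate controls were DMSO with enzyme for no effect and no enzyme buffer wells for full effect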
SENP8 block-1 = SENP8 (human) protease inhibition. recombinant SENP8, Nedd8 substrate fluorescence. 0.64% of 360,000 active. inhibition, % at 20 µM. Q96LD8. AID 602440; in the data active means inhibition mostly above about 40%, no sharp cut-off; inactive means mostly below about 27%
Target sequence (Q96LD8 whole entry, looked up): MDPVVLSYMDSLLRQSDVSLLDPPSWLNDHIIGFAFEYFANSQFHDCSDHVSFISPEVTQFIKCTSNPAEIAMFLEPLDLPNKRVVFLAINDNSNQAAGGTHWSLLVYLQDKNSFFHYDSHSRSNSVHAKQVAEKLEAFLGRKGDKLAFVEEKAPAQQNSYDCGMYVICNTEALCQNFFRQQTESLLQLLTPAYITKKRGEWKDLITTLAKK
SENP6 inh = SENP6 protease inhibition; Q9GZR1; Recombinant SENP6 catalytic domain, aminoluciferin luminescence; inhibition, % at 10 µM; 1.8% of 330,000 active; AID 2599;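 active means inhibition above about 50% at the single tested dose, limit read from the data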;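 further: plate controls were DMSO wells with enzyme for no effect and DMSO wells lacking enzyme for full effect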
TRAIL sens C8 = caspase-8 TRAIL sensitization. NB7+C8 cells + TRAIL, ATPlite viability luminescence. inhibition (viability loss, TRAIL sensitization), % at 10 µM. 1% of 360,000 active;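 active means compounds causing at least 50% loss of cell viability in the single-dose screen, relative to plate controls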
SENP8 block-2 = SENP8 protease inhibition. Q96LD8. purified SENP8, Z-RLRGG-aminoluciferin cleavage, luminescence. inhibition, % at 10 µM. 1.2% of 330,000 active. AID 2540; in the data active means inhibition above about 50%
SENP8 conf = human SENP8 inhibition, confirmed. shares compounds with SENP7 inh. Recombinant SENP8, Z-RLRGG-aminoluciferin luminescence, 60 min. inhibition, % at 12.5 µM. 40% of 6,200 active;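 active means mean inhibition across replicates above about 50%, limit read from the data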
SENP6 conf = confirmation of human SENP6 protease inhibitors; 58% of 6,200 active; shares compounds with SENP7 inh; AID 488915; inhibition, % at 12.5 µM; recombinant SENP6, Z-RLRGG-aminoluciferin luminescence
SENP7 conf = confirmation of human SENP7 protease inhibitors; shares compounds with SENP7 inh; recombinant SENP7, Z-RLRGG-aminoluciferin luminescence, 40 min; inhibition, % at 12.5 µM; 69% of 6,200 active
Casp3 select = selectivity test for SENP inhibitors: human caspase-3 inhibition; AID 488918; purified caspase-3, Z-DEVD-aminoluciferin luminescence, 60 min; inhibition, % at 12.5 µM; 60% of 6,200 active; shares compounds with SENP7 inh;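 active means mean inhibition above about 50%, limit read from the data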;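 further: plate controls were enzyme with DMSO for no effect and wells without caspase-3 for full effect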
Target sequence (P42574 28-227 limits assumed): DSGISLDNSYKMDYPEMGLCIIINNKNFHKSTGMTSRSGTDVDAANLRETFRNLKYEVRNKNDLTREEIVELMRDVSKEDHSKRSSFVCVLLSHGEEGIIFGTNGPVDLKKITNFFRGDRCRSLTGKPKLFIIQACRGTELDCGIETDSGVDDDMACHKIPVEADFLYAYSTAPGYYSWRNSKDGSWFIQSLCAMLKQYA
Luc interf = counter-screen for SENP inhibitors: luminescence interference. inhibition, % at 12.5 µM. 39% of 6,200 active. shares compounds with SENP7 inh. Pre-incubated SENP8/Z-RLRGG-aminoluciferin, luciferase luminescence interference. AID 488919;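 active means mean inhibition above about 50% when retested at one dose, limit read from the data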;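 further: plate controls were DMSO wells with completed reaction for no effect and substrate without enzyme for full effect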
Active calls of the source: *; x = not tested or not shown.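 How the source made its calls, unless noted: active means mean inhibition above about 50% in the one-dose retest (limit read from the data); inactive means the rest.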

SMILES | PPC-1+TRAIL kill | SENP7 inh | SENP8 block-1 | SENP6 inh | TRAIL sens C8 | SENP8 block-2 | SENP8 conf | SENP6 conf | SENP7 conf | Casp3 select | Luc interf
O=C(NCc1nc(-c2ccc(Cl)cc2)no1)c1ccco1 | x | 2.6 | -1.0 | -2.0 | 2.2 | -7.5 | x | x | x | x | x
F[B-](F)(F)c1cncc2ccccc12 | x | x | -3.5 | x | -9.3 | x | x | x | x | x | x
Cc1ccccc1-c1nnc(SCc2ccc(F)cc2)o1 | 23.0 | -8.9 | 0.1 | -14.3 | 20.6 | -21.0 | x | x | x | x | x
N#CCSc1nnc2sc3ccccc3n12 | 1.4 | 87.1* | 7.4 | -14.2 | -4.4 | -1.9 | 9.2 | 9.4 | -9.0 | -3.2 | 0.1
Cc1cc(C=C2C(=O)CCCC2=O)c(C)n1-c1ccccc1 | 3.2 | 2.4 | 21.2 | 8.5 | -7.4 | -2.5 | x | x | x | x | x
O=C(NC1=NCCS1)c1csc2ccccc12 | 20.3 | 72.6* | -0.7 | 80.7* | 30.3 | 60.3* | 4.2 | 68.5* | 89.4* | 77.9* | 73.6*
Cc1ccc(-c2nc(-c3cccnc3)no2)cc1 | 26.0 | 82.2* | 26.4 | 81.0* | 40.3 | 66.5* | 71.8* | 81.4* | 97.6* | 86.1* | 66.8*
Nc1nn(-c2cccc(F)n2)cc1-c1ccc(Cl)cc1 | 25.5 | 88.1* | -2.9 | 62.4* | 46.9 | 52.4* | 15.6 | 21.4 | 48.4 | 32.2 | 8.0
Cc1cccc(C)c1NC(=O)CN(C)C(=O)[C@H](C)NC(=O)c1ccco1 | x | 2.3 | 6.7 | 2.0 | -20.0 | -1.4 | x | x | x | x | x
COc1cc(OC)cc(C(=O)Nc2ccc(-n3cnnn3)c(C)c2)c1 | 9.8 | 1.1 | 12.0 | 93.8* | -29.4 | 92.2* | 68.9* | 91.7* | 100.8* | 94.9* | 91.7*
CCOC(=O)c1ccc(COC(=O)c2ccc(-c3nnc(-c4ccccc4)o3)cc2)o1 | x | 2.8 | -161.2 | 53.0* | -6.9 | 25.1 | 24.3 | 19.9 | 21.9 | 59.1* | 50.8*
Cc1ccc(/C=N/NC(=O)CNC(=O)c2cccs2)o1 | 8.8 | 4.5 | 4.2 | 7.4 | 2.3 | -2.4 | x | x | x | x | x
Cc1nnsc1NC(=O)OCc1ccccc1Cl | -7.0 | -4.8 | 14.9 | 55.1* | -10.7 | 11.7 | 35.4 | 36.0 | 63.0* | 36.7 | 44.5
N/C(=N\OC(=O)c1cccs1)c1ccc(Cl)cc1 | 19.3 | 67.7* | 17.5 | 61.1* | 39.3 | 51.3* | 5.1 | 5.7 | 11.4 | 7.4 | 11.4
COCc1cc(C)n(CC(=O)Nc2ccc(N3CCOCC3)cc2)c(=O)c1C#N | x | 7.1 | 4.7 | 1.6 | -3.5 | -11.7 | x | x | x | x | x
CC(C)(C)C(=O)CSc1ncnc2c1cnn2-c1ccccc1 | 25.0 | 16.4 | -35.9 | -42.1 | 18.8 | -16.0 | x | x | x | x | x
CC(=O)c1cnc(Nc2cccc(Cl)c2Cl)s1 | -3.8 | 47.9 | -269.6 | 52.5* | -3.2 | 40.5 | 62.2* | 57.7* | 86.5* | 61.3* | 5.0
COc1ccc(/C(C)=N/NC(=O)c2ccccc2N)cc1 | 13.4 | 5.5 | -452.5 | 8.4 | 2.9 | 5.1 | x | x | x | x | x
C(=N\N=C\c1ccccc1)/c1ccccc1 | 35.8 | 69.5* | 5.4 | 83.0* | -6.9 | 65.1* | -2.2 | 66.9* | 94.3* | 62.3* | 10.4
O=C(O)c1ccc(C(=O)Nc2cccc3ccccc23)c(C(=O)O)c1 | x | 57.2* | -311.3 | 67.0* | 5.8 | 33.2 | -3.4 | 4.7 | -1.8 | 7.0 | 8.4
Cc1ccc(N2Cc3ccccc3C2=O)cc1 | x | 94.0* | -18.7 | 92.7* | 58.0* | 88.5* | 90.9* | 93.1* | 101.0* | 95.4* | 54.0*
